High-throughput results: PubChem BioAssay, National Center for Advancing Translational Sciences (NCATS)
Only some compounds are listed: those with a hit (about 0.99% of all), similar ones and a draw of the others.
NS1 function inh – influenza NS1 inhibition | Potency, µM (titrated, usually from 46.1 µM), inactives show top-dose activity, positive = more growth | 0.4% of 270,000 active | AID 2326; calls by dose curve; note: potency is the fitted concentration of half-maximal effect; actives are rising curves; nearly all actives have a fitted effect of over 50% in size
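Compounds were scored for reversing the slow growth caused by influenza A NS1 in S. cerevisiae, measured by optical density at 600 nm. Assay medium contained 2% galactose at pH 6.0; NS1-free yeast of the same strain were the positive control.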
AmpC detergent – blocks E. coli AmpC beta-lactamase in detergent assay; 0.041% of 370,000 active; P00811; Potency, µM (series often up to 114 µM), for the others: top-dose activity change, negative = inhibition, hits mostly inhibitors; AmpC hydrolysis of nitrocefin, absorbance 480 nm, 0.01% Triton;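 note: potency is the fitted concentration of half-maximal effect; 0% = no-compound wells and -100% = no-enzyme wells; nearly all actives have a fitted effect of over 25% in size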
Target sequence (P00811 whole entry, looked up): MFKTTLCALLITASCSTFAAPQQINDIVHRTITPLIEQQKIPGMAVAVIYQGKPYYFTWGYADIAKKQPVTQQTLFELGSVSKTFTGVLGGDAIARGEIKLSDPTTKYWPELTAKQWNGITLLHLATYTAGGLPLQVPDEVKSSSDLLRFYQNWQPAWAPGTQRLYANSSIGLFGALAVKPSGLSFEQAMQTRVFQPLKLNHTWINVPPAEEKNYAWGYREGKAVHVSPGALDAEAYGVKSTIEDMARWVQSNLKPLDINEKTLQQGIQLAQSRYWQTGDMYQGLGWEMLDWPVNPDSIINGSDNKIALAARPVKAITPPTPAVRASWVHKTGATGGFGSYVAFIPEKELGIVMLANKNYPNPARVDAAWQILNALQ
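AmpC (5.3 nM in the dispensed reagent) in 20 mM phosphate pH 7.0 with 0.01% (detergent screen) or 0.0001% Triton X-100 was preincubated with compounds for 15 min at room temperature. Nitrocefin was then added from an 800 uM solution, and hydrolysis was followed at 480 nm.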
AmpC no deterg – AmpC beta-lactamase inhibition without detergent; P00811; AmpC nitrocefin hydrolysis, absorbance 480 nm, 0.0001% Triton; Potency, µM (series often up to 57.1 µM), for inactives: at the top dose activity change, negative = inhibition, actives largely listed as inhibitors; 0.52% of 330,000 active;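 note: potency is the fitted concentration of half-maximal effect; plate controls were no compound for no effect and no enzyme for full effect; nearly all actives have a fitted effect of over 20% in size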
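AmpC (5.3 nM in the dispensed reagent) in 20 mM phosphate pH 7.0 with 0.01% (detergent screen) or 0.0001% Triton X-100 was preincubated with compounds for 15 min at room temperature. Nitrocefin was then added from an 800 uM solution, and hydrolysis was followed at 480 nm.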
SARS PLpro yeast-1 – inhibitors of SARS-CoV papain-like protease in yeast | S. cerevisiae expressing SARS-CoV PLpro, growth rescue | AID 485353 | Potency, µM (doses to about 32.9 µM), inactives show at the highest dose activity, positive = growth rescue, most hits filed as activators | 0.19% of 330,000 active; calls by dose curve; note: potency is the fitted concentration of half-maximal effect; 0% is about no effect; nearly all actives have a fitted effect of over 55% in size
AMA1-RON2 inh – inhibitors of Plasmodium falciparum AMA1-RON2 interaction; AlphaScreen AMA1-biotinylated RON2 peptide binding; 0.2% of 360,000 active; Potency, µM (titrated, usually from 58.2 µM), for inactives: top-dose activity change, negative = inhibition, most hits filed as inhibitors;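 note: potency is the fitted concentration of half-maximal effect; 0% = vehicle wells and -100% = peptide control; nearly all actives have a fitted effect of over 45% in size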
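AMA1 (3D7) with his tag at 25 nM final met compounds first, then biotinylated RON2 peptide at 25 nM; detection used donor plus acceptor beads, 10 µg/mL apiece, read by AlphaScreen after 30 min at room temperature.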
SARS PLpro yeast-2 – Validates SARS-CoV PLpro inhibitor hits in yeast. calls only. AID 652038. 19% of 1,000 active. yeast expressing SARS-CoV PLpro, growth phenotype rescue. shares compounds with SARS PLpro yeast-1; call rule not given here
Starred values were filed as active, the others as inactive; i = inactive; ? = inconclusive; / = no result given; + = active, no number; ! = not active in a repeat; [ ] = another dose, or the depositor's remark. Unless noted, calls come from the whole dose curve; as a rule, active = well fitted curve in the direction sought with a large enough effect; inconclusive = small, poorly fitted or top-dose-only effect, or another doubt; inactive = no such curve, though single readings can be large; an effect the other way counts as inactive or inconclusive.

SMILES | NS1 function inh | AmpC detergent | AmpC no deterg | SARS PLpro yeast-1 | AMA1-RON2 inh | SARS PLpro yeast-2
Cc1[nH]n(-c2ccc(F)cc2)c(=O)c1/C=N/c1sc2c(c1C#N)CCCC2 | 1% | 1% | -20% | -1% | 4% | /
O=C(NCCC1=CCCCC1)c1ccc2c(c1)N(Cc1ccccc1F)C(=O)c1ccccc1S2=O (stereo not given) | / | 27% | / | / | / | /
O=C(O)c1cccc(NC(=S)N/N=C/c2ccccn2)c1 | / | 4% | -28% | 5µM* | -66% | +
O=C(Oc1c(Cl)cc(Cl)c2cccnc12)c1cccs1 | -17% | ? | -23% | / | 68% | ?
Cc1cccc(-n2cnc3c(c2=O)c2nc4ccccc4nc2n3Cc2ccco2)c1 | 13% | ? | 0% | -4% | -4% | /
COc1ccccc1N1CCN(C(=O)c2nn(-c3ccc(C)cc3)c(=O)n(C)c2=O)CC1 | / | 0% | / | / | / | /
CCCCNC(=O)C1CCN(S(=O)(=O)c2c(C)noc2/C=C\c2ccc(OC)cc2)CC1 | 0% | ? | 9% | ? | 24% | +
Cc1ccc([N+](=O)[O-])cc1NC(=O)C1CCN(S(C)(=O)=O)CC1 | 12% | ? | -26% | ? | 11% | i
O=C(N/N=C/c1ccccc1O)c1cccc(C(F)(F)F)c1 | 3% | -13% | -16% | ? | 60% | i
Cc1[nH]c(=S)sc1Cc1ccc(Cl)c(Cl)c1 | 11% | 1% | -20% | ? | / | +
Nc1nonc1C(=Nc1ccccc1)NO | -3% | -8% | 208% | ? | 4% | i
Cc1ccc(NC(=O)c2nc[nH]c2C(=O)NCCCCCCNC(=O)c2[nH]cnc2C(=O)Nc2ccc(C)cc2)cc1 | / | / | -19% | 13µM* | 116% | i
Cc1ccc(NC(=O)CN(C)S(=O)(=O)c2cccs2)cc1C | 12% | -2% | -17% | ? | -1% | i
CN1C(=O)SC(Nc2ccccc2)C1=O (stereo not given) | -3% | -2% | -11% | 13µM* | 2% | i
Cc1ccc(S(=O)(=O)N2CCC(C(=O)OC(C)C(=O)NC3CCCCC3C)CC2)cc1C (stereo not given) | / | 2% | 157% | ? | -5% | ?
O=c1[nH]c(C2C3CC4CC(C3)CC2C4)nc2ccccc12 (stereo not given) | 0% | -9% | -11% | 2.8µM* | 0% | i
CCOc1ccc(NC(=O)CN(C)C(=O)c2c(C)nn(-c3ccc(F)cc3)c2Cl)cc1OCC | / | -12% | 62% | ? | -1% | i
COc1ccc(C(=O)CSc2nnc(NC(=O)C3CC(=O)N(c4ccccc4)C3)s2)cc1 (stereo not given) | 11% | -11% | -33% | ? | 4% | ?
O=c1nc(Nc2ccccc2)oc2ccccc12 | -4% | -1% | -8% | -7% | -15% | /
O=C(NC1CCC(O)CC1)c1ccc(Br)o1 (stereo not given) | / | / | -12% | 4.5µM* | -20% | i
O=C(CSCc1cccc(Br)c1)NC1CC1 | 20% | -12% | -14% | ? | 4% | i
COc1ccc(C(=O)COC(=O)C2CC3CCCC(C2)C3=O)cc1Br (stereo not given) | / | -16% | -16% | ? | -22% | i
CCn1cc(C(=O)O)c(=O)c2cc(F)c(N3CCN(S(=O)(=O)c4ccc(NC(=O)OC)cc4)CC3)cc21 | ? | -6% | -4% | ? | 6% | i
COc1ccc2cc(C(=O)N/N=C/c3sc4ccccc4c3O)ccc2c1 | 14% | ? | -30% | 5µM* | 57% | +
CCCCC/C=C\C/C=C\C/C=C\CCCCC(=O)O | / | ? | 147% | / | 17% | /
SMILES | NS1 function inh | AmpC detergent | AmpC no deterg | SARS PLpro yeast-1 | AMA1-RON2 inh | SARS PLpro yeast-2
Cc1ccc(Cn2c(SCc3ccc(C(=O)N4CCCCCC4)cc3)nc3ccncc32)cc1 | / | 1% | / | / | / | /
CCCCOC(=O)C[N+](C)(C)CCOC1CC2CCC1(C)C2(C)C (stereo not given) | 1% | -7% | 76% | / | -5% | i
CN(C)C1CCN(Cc2cc(COCc3ccccc3)c3cccnc3c2O)C1 (stereo not given) | / | -11% | 29% | 10µM*! | / | ?
Cc1ccc(N=Nc2ccc(O)c3ncccc23)cc1 | -14% | -2% | -9% | 4µM* | -2% | i
COc1ccc2c(c1)C1(Nc3ccccc3-c3nc4ccccc4n31)C(=O)N2C (stereo not given) | 5% | -3% | -27% | -5% | -1% | /
CCS(=O)(=O)c1ccc2oc(SCC(=O)NCCc3ccc(OC)cc3)nc2c1 | -5% | 3% | -15% | 0% | 8% | /
O=C(Nc1cc(-c2ccccc2)nn1C1CCCCC1)c1ccc(Cl)cc1 | / | / | -22% | ? | 4% | i
COCCNC(=S)N1CCN(S(=O)(=O)c2ccc(Cl)s2)CC1 | -2% | 1% | 16% | / | -9% | i
CCNC(=O)CC1C(=O)N(c2cccc(OC)c2)C(=O)N1Cc1ccc(OC)c(OC)c1 (stereo not given) | / | -4% | / | / | / | /
N#CN(CC(N)=O)c1nc(N2CCCCC2)nc(N2CCCCC2)n1 | 2% | -3% | -5% | ? | -2% | i
Cc1c([N+](=O)[O-])c([N+](=O)[O-])nn1CC(=O)N1CCCCC1 | -19% | -3% | -1% | 8% | -4%[2.32 µM] | /
O=C1CC[C@@]2(O)[C@H]3Cc4ccc(O)c5c4[C@@]2(CCN3CC2CC2)[C@H]1O5 | 1% | -12% | -7% | ? | -1% | i
CCCCCn1c(CNC(=O)CCC)nc2ccccc21 | -4% | ? | 19% | 3% | -9% | /
O=C(Nc1cc(Cl)cc(Cl)c1)C(NCCO)c1ccccc1 (stereo not given) | -3% | -1% | -18% | ? | -22% | i
O=C(COc1ccccc1O)N1CCN(C(=O)c2ccco2)CC1 | -7% | ? | -15% | 1% | 5% | /
O=C(Nc1nc2ccc(F)cc2s1)c1cccc(S(=O)(=O)N2CCc3ccccc32)c1 | 13% | -15% | -47% | 3.2µM* | -11% | i
Cc1ccc(CN(C)C(=O)C2CCC(=O)N(CCc3ccccc3)C2)o1 (stereo not given) | 14% | ? | 34% | ? | 3% | i
